Screening data deposited in PubChem BioAssay by National Center for Advancing Translational Sciences (NCATS).
An excerpt weighted towards active compounds, which were near 12% of everything screened.
BAZ2B block: BAZ2B (human) inhibition | AlphaScreen BAZ2B-H3K14Ac peptide displacement | Q9UIF8 | 360,000 compounds, 4.4% hits | Potency, µM (highest dose often 114 µM), for the others: at the highest dose activity change, negative = inhibition, actives largely listed as inhibitors; also: % is scaled to controls: 0 for no effect and ±100 for the full control effect; nearly all actives have a fitted effect of over 60% in size
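Multi-concentration screen (max 110 uM) measuring displacement of acetylated histone H3 peptide from BAZ2B by AlphaScreen, using 50 nM protein, 50 nM peptide and 10 ug/mL streptavidin donor plus Ni-chelate acceptor beads.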
PLK1 PBD block: inhibitors of human PLK1 polo-box domain binding | P53350 | Plk1 PBD binding of FITC phosphopeptide, fluorescence polarization | Potency, µM, for inactives: max response, negative = inhibition, actives largely listed as inhibitors | 360,000 compounds, 2.8% hits | AID 720504; also: series mostly up to about 57 µM; % is scaled to controls: 0 for no effect and ±100 for the full control effect; nearly all actives have a fitted effect of over 65% in size
JMJD2A Tudor inh: JMJD2A Tudor domain (human) inhibition; AlphaScreen JMJD2A-Tudor / H3K4me3 peptide binding; Potency, µM (titrated, usually from 114 µM), without a hit: top-dose activity change, negative = inhibition, actives largely listed as inhibitors; 390,000 compounds, 4.4% hits; also: % is scaled to controls: 0 for no effect and ±100 for the full control effect; nearly all actives have a fitted effect of over 50% in size
Target sequence (O75164 whole entry, looked up, the tested form may be a part): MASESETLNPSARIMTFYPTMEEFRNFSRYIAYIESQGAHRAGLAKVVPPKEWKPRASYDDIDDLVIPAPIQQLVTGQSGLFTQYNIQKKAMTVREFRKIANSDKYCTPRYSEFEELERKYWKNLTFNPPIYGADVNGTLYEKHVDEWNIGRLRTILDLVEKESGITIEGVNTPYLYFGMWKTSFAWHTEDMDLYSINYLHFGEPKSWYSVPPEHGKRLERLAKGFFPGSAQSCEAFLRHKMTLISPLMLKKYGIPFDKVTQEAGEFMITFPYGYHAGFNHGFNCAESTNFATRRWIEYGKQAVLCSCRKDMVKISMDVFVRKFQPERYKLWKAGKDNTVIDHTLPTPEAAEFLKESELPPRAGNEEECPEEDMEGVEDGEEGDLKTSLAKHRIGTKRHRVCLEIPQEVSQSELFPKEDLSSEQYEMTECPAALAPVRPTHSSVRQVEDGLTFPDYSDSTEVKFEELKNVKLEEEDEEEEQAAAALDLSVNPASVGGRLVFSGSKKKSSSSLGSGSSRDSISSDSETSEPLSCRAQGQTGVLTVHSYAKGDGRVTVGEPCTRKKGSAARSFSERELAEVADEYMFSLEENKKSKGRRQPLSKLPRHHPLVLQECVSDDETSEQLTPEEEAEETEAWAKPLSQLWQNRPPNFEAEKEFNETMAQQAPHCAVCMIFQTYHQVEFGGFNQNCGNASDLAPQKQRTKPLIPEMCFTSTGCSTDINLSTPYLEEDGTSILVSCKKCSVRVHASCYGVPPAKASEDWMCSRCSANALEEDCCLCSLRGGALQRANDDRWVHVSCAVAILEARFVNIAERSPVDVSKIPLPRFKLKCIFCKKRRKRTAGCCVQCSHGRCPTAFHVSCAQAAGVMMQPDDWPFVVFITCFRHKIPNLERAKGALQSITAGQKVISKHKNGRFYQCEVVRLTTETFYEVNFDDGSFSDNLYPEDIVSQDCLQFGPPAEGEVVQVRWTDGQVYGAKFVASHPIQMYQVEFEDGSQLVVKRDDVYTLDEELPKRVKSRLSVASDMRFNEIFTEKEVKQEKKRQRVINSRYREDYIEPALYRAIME
HP1b chromo inh: inhibitors of HP1-beta chromodomain binding to methylated histone tails; 390,000 compounds, 0.56% hits; P83916; AlphaScreen HP1-beta / biotin-H3K9me3 peptide binding; Potency, µM (doses to about 114 µM), without a hit: at the highest dose activity change, negative = inhibition, actives largely listed as inhibitors; AID 540317; also: nearly all actives have a fitted effect of over 70% in size
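HP1-beta protein (50 nM final) preincubated 30 min at room temperature with biotinylated H3(1-18)K9me3 peptide (50 nM) in PBS pH 7.4, 0.01% Tween-20, then compound added for 30 min. AlphaScreen streptavidin donor/nickel chelate acceptor beads (10 ug/mL final), 30 min dark, luminescence read.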
G9a block: inhibitors of human histone lysine methyltransferase G9a; AID 504332; 350,000 compounds, 8.8% hits; Potency, µM (highest dose often 102 µM), inactives show at the top dose activity, negative = inhibition, usual class: inhibitors; G9a H3K9 monomethylation, AlphaScreen, 2 h; Q96KQ7; also: % is scaled to controls: 0 for no effect and ±100 for the full control effect; nearly all actives have a fitted effect of over 75% in size
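Readings reflect AlphaScreen signal from monomethyl-H3K9 antibody detection. HMT at 20 nM; substrate b-H3K9 500 nM; cofactor SAM 20 uM; 2 h RT reaction; compounds tested as titrations in qHTS with 15 min preincubation.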
Sfp PPTase inh: inhibitors of Bacillus subtilis Sfp phosphopantetheinyl transferase. 310,000 compounds, 3.5% hits. Biochemical Sfp PPTase activity, qHTS. Potency, µM, for the others: largest response in the series, negative = inhibition, actives largely listed as inhibitors;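 also: the enzyme is Sfp with the accession as filed and its product quenches rhodamine fluorescence; 0% = enzyme reaction without inhibitor and -100% = no enzyme wells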
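After 15 min at room temperature with compound, 15 nM Sfp received 5 uM rhodamine-CoA plus 12.5 uM BHQ-2-ybbR (50 mM Hepes pH 7.6, 10 mM MgCl2). Rate came from the fluorescence difference over 30 min, ex 525/em 598 nm.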
* = called active by the depositor; ? = inconclusive; . = no result shown; [ ] = another dose, or the depositor's remark. Calls follow the shape of the dose curve; as a rule, active = well fitted curve in the direction sought with a large enough effect; inconclusive = small, poorly fitted or top-dose-only effect, or another doubt; inactive = no such curve, though single readings can be large; an effect the other way counts as inactive or inconclusive. Potency is read from the fitted curve at half-maximal effect.

SMILES	BAZ2B block	PLK1 PBD block	JMJD2A Tudor inh	HP1b chromo inh	G9a block	Sfp PPTase inh
Cc1cc2ccccn2c1C(=O)c1ccc(C#N)cc1	?	-10.6%	-14.8%	-3.7%	?	9.1%
COc1cccc(-c2cc(C(F)(F)F)c(C#N)c(=O)[nH]2)c1	10.1%	23.8µM*	?	26.3%	3.9%	9.0%
O=C(NCc1ccccc1F)C1CC(=O)N(Cc2ccco2)C1 (stereo not given)	.	-0.2%	.	.	.	.
S=C(NNc1ccnc2cc(Cl)ccc12)Nc1ccc(Cl)cc1Cl	?	?	?	?	?	20µM*
O=C(Nc1ccc(OC(F)(F)F)cc1)C(NS(=O)(=O)c1cccc2nsnc12)c1ccccc1 (stereo not given)	.	.	?	11.3%	-13.7%[59 µM]	.
O=C(Cc1ccc2c(c1)CCCC2)Nc1ccccc1Br	-5.0%	23.8µM*	25.4%	-18.4%	44.7µM*	-2.3%
CC(C)c1ccc(OCC(=O)Nc2c(Cl)ccc3nsnc23)cc1	-2.1%	.	-18.3%	19.9%	7.7%[59 µM]	.
CC(=O)OC[C@@H]1O[C@H](CCON=C(C)C)C=C[C@@H]1OC(C)=O	.	.	.	.	.	9.1%
COc1cc(-c2nnc(NC(=O)CS(=O)(=O)c3ccc(C)cc3)o2)cc(OC)c1OC	44.7µM*	1.4%	25.1µM*	30.7%	9.6%	.
Cc1cccc(C(=O)NNC(=O)C(=O)NC(C)(C)C)c1	?	-11.4%	?	46.7%	28.2µM*	-4.3%
CC(C(Sc1ccccc1N)c1ccccc1)[N+](=O)[O-] (stereo not given)	-36.1%	1.89µM*	20µM*	?	3.16µM*	3.98µM*
COC(=O)c1ccc(C2/C(=C(/O)c3ccc4c(c3)CC(C)O4)C(=O)C(=O)N2Cc2ccncc2)cc1 (stereo not given)	?	-11.5%	-21.4%	61.0%	44.7µM*	15.2%
Cc1cc(Cl)ccc1OCc1cc(=O)n2c3c(sc2n1)CCCC3	-2.7%	.	5.0%	50.9%	2.0%[59 µM]	.
COC(=O)C1=C(C(=O)OC)[C@@H]2Nc3ccccc3[C@@]23C[C@@H](C(=O)OC)N(C(C)=O)C3=N1	-10.5%	-6.1%	-13.8%	25.0%	0.5%[59 µM]	15.4%
O=C(CN1c2cccc3cccc(c23)S1(=O)=O)NCCc1ccc(F)cc1	.	-1.8%	-12.1%	35.0%	.	.
CCOc1ccc(CNC(=O)c2cc3ccccn3n2)cc1	0.8%	.	-20.1%	-13.4%	-5.1%[59 µM]	.
N#Cc1c(-c2ccccc2)cc(-c2cccs2)nc1SCC(=O)O	-5.2%	26.7µM*	-13.2%	3.6%	8.91µM*	56.2µM*
COc1ccc(C(c2c(NC(C)=O)sc3c2CCCC3)N2CCN(CCO)CC2)cc1OC (stereo not given)	-34.6%	-2.3%	-26.9%	7.1%	?	8.1%
O=C(O)CCCCCN1C(=O)/C(=C\c2cn(-c3ccccc3)nc2-c2cccs2)SC1=S	12.6µM*	50.2%	39.8µM*	-22.3%	15.8µM*	?
C=CCSc1nnc(NC(=O)c2nc(SCC)ncc2Cl)s1	-26.8%	-7.7%	-18.0%	12.1%	7.94µM*	15.3%
CCCCC(C=O)NC(=O)C(CC(C)C)NC(=O)OCc1ccccc1 (stereo not given)	.	.	.	.	.	-12.0%
Clc1ccc2nc(CN3CCCc4ccccc43)cn2c1	50.1µM*	-3.2%	50.1µM*	-37.8%	?	-22.1%
CN1CCN(S(=O)(=O)c2ccc(C#N)cc2)C(c2ccccc2)C1 (stereo not given)	-3.9%	1.5%	8.4%	46.5%	?	.
C/C(N)=C(/C#N)C(=O)COC(=O)c1cc(-c2ccc(Br)cc2)nc2ccccc12	16.3%	3.7%	-4.1%	14.1%	1.78µM*	3.0%
O=C(CCl)Nc1cccc(S(=O)(=O)N2CCCCCC2)c1	-19.2%	-18.9%	-20.0%	28.5%	50.1µM*	20.0%
SMILES	BAZ2B block	PLK1 PBD block	JMJD2A Tudor inh	HP1b chromo inh	G9a block	Sfp PPTase inh
CCCCS(=O)(=O)c1nc(-c2ccc(Br)cc2)cc(-c2ccccc2)c1C#N	41.2%	.	-2.0%	93.6%	27.0%[59 µM]	.
O=C(COC(=O)CN1C(=O)c2ccccc2C1=O)Nc1ccccc1C(F)(F)F	.	-8.1%	.	.	.	.
COc1cc(OC)cc(C(=O)c2c(C)c(C#N)c3ccccn23)c1	5.5%	0.2%	33.8%	70.9%	-1.4%	3.7%
Cc1cccc(NC(=O)C(Cc2ccccc2)NS(=O)(=O)c2ccc3c(c2)c(=O)n(C)c(=O)n3C)c1 (stereo not given)	89.1µM*	.	-10.8%	11.9%	-8.7%[59 µM]	.
Cc1ccc(-c2nnc(Nc3ccc(Br)cc3)c3ccccc23)cc1S(=O)(=O)NCc1nc2ccccc2[nH]1	-2.5%	.	-16.3%	20.0%	5.2%[59 µM]	.
Clc1ccc(N=c2ssnc2Cl)nc1	-34.4%	0.947µM*	-27.5%	-10.6%	-2.8%	20.7%
CC(C)c1ccc(/C=C/C(=O)Nc2nn[nH]n2)cc1	-15.9%	.	.	.	?	20.8%
O=C(c1ccc2c(=O)n3c(nc2c1)CCCCC3)N1CCN(c2cccc(Cl)c2)CC1	-38.8%	1.2%	-29.3%	13.2%	-5.5%[12.7 µM]	7.2%
Cc1ccc(NC(=O)/C=C/c2ccco2)cc1F	?	.	-34.6%	?	12.6µM*	.
COc1ccc(C(=O)COC(=O)/C=C/c2ccccc2)c(OC)c1	50.1µM*	-9.9%	-5.7%	17.3%	15.4%[12.7 µM]	.
COc1ccc(C(C)=O)cc1COC(=O)CCNS(=O)(=O)c1ccc(C(C)=O)cc1	-19.4%	-21.3%	-8.2%	15.2%	5.9%	8.2%
O=C1C(=O)N(O)C2CCCCC2N1O (stereo not given)	?	-0.5%	?	20.7%	7.94µM*	-18.3%
Cc1cc(C)c2c(c1)c(C)cc1nnc(SCC(=O)c3cccs3)n12	0.9%	0.1%	?	5.7%	3.16µM*	15.9%
Nc1nc2c(nc(Sc3ccc(Cl)cc3)n2C2OC(CO)C(O)C2O)c(=O)[nH]1 (stereo not given)	.	.	.	.	.	-15.8%
CCCOC(=O)C1[C@H]2C(=O)N(CC3CCCO3)C[C@]23C=C[C@H]1O3 (stereo not given in full)	-4.3%	-6.4%	-12.0%	16.1%	-36.5%	3.6%
O=C(CC(Nc1cccc(Cl)c1Cl)C(=O)O)c1ccccc1 (stereo not given)	-38.3%	-10.3%	-2.3%	49.7%	28.2µM*	8.91µM*
COc1ccccc1C1/C(=C(/O)c2ccccc2)C(=O)C(=O)N1CC(C)C (stereo not given)	0.7%	-8.7%	?	12.4%	?	4.2%
COC(=O)C1CC23C=CCN4CCC5(c6ccccc6NC15C2C)C43 (stereo not given)	-24.2%	-24.1%	?	29.6%[57 µM]	39.8µM*	3.6%
Cn1sc(NC(=O)c2ccccc2Cl)nc1=O	-1.1%	29.9µM*	-14.6%	-11.9%	?	?
COc1ccc(NC(=O)CCN(c2ccc(OC)cc2)S(=O)(=O)c2ccc(C)c(C)c2)cc1	.	10.0%	-16.5%	10.5%	.	.
